Out of some 58,000 sequences screened, about 3,600 (6.2%) were called active. Rule as the data show it: active = GI50 up to about 1.1 µM and inactive = higher. A selection follows. Measured potencies and affinities stand elsewhere.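 48-hour exposure; five concentrations; linearly interpolated endpoints. GI50 = concentration required for 50% inhibition of growth.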
system: OVCAR-8; experiment: NCI tumour cell line growth inhibition, 48 h

Row | Substance | GI50 [µM]
1 | [Bis(aminomethyl)dimethylsilane]tetrachloroplatinum(IV), CHEMBL2146190 | 12
2 | mu-(1,7-nanodiamine-N,N')bis-(cis-aminedichloroplatimum (II)), CHEMBL2146215 | 52.6
3 | CISPLATIN, CHEMBL11359 | 4.52
4 | [Bis(aminomethyl)diethylsilane]tetrachloroplatinum(IV), CHEMBL2146203 | 3.53
5 | [Bis(aminomethyl)ethylmethylsilane]tetrachloroplatinum(IV), CHEMBL2146192 | 3.7
6 | [Bis(aminomethyl)tetramethylenesilane]tetrachloropaltinum(IV), CHEMBL2146189 | 6.01
7 | cis-Bis[[(trimethylsilyl)methyl]amino]tetrachloroplatinum(IV), CHEMBL2146191 | 2.44
8 | [Bis(aminomethyl)dimethylsilane]dichloroplatinum (II), CHEMBL2146201 | 29.8
9 | [Bis(aminomethyl)pentamethylenesilane]tetrachloropaltinum(IV), CHEMBL2146204 | 2.17
10 | [Bis(aminomethyl)tetramethylenesilane]dichloropaltinum(II), CHEMBL2146205 | 17
11 | [Bis(aminomethyl)pentamethylenesilane]dichloropaltinum(II), CHEMBL2146202 | 2.05
